From the supplement of paper PMC6555819

Experiments:
Assay in all cases: PBM binding z-score (relative to random genomic background probes); higher = stronger binding; sequences stand for … in GC…GCGATTGACAGCGTAGAATGAAGG
[1] = tested on: RARb homodimer (NR concentration 270 nM)
In short: (§1)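 For binding z-scores, the reference was random background probes on custom Agilent 4×180K protein-binding microarrays. These arrays were incubated 1 h with ligand-free nuclear receptor dimers in PBS pH 7.4, 2% milk, 0.02% Triton X-100, 1 mM DTT, 0.2 mg/mL BSA and 0.4 mg/ml salmon testes DNA. Fluorescence was scanned after antibody detection of each partner (one per run) and regression-normalized.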

[2] = tested on: RARg:RXRa (NR concentration 270 nM, RXRa partner concentration 90 nM)
In short: as §1

[3] = tested on: RARg homodimer (NR concentration 270 nM)
In short: as §1

[4] = tested on: RXRa DBDmut IVT, anti-RXR (DBD mutation: RXRa K156A/R161A, NR concentration 90 nM)
In short: as §1

[5] = tested on: RXRa homodimer (NR concentration 180 nM)
In short: as §1

[6] = tested on: THRa:RXRa (NR concentration 90 nM, RXRa partner concentration 90 nM)
In short: as §1

[7] = tested on: THRa homodimer (NR concentration 90 nM)
In short: as §1

[8] = tested on: VDR homodimer (NR concentration 270 nM)
In short: as §1

| Sequence | PBM binding z-score [1] | PBM binding z-score [2] | PBM binding z-score [3] | PBM binding z-score [4] | PBM binding z-score [5] | PBM binding z-score [6] | PBM binding z-score [7] | PBM binding z-score [8] |
| --- | --- | --- | --- | --- | --- | --- | --- | --- |
| GCATATAGGTAATACAATGTGAAAGTCCGATTGT | -0.3 | 0.415 | 0.478 | 0.58 | 0.305 | 0.425 | -0.105 | 0.523 |
| ATCTCTAGGTAAAGTTCAGTTAAAGATCGATAGA | 2.73 | 1.65 | 2.5 | 1.68 | 1.5 | 1.47 | 0.842 | 2.04 |
| TCTCGGAGGACACGAAAGGTCAGAGGTCGACATC | 5.07 | 5.51 | 5.38 | 1.21 | 6.06 | 3.99 | 1.69 | 2.12 |
| TCTGCTAGGTCAGTTGGTCAGCTTACGAGCTGCC | 2.7 | 2.62 | 3.97 | 0.621 | 0.757 | 1.26 | 0.376 | -0.597 |
| ATCTCTAGGTAACAAGTTCAGTGAAAGAGAGGAC | 1.78 | 1.52 | 1.61 | 1.06 | 0.955 | 1.68 | 0.986 | 3.36 |
| GCTATTAGTTGAAAGGGCCACCGAATGATTCTCG | 1.19 | 0.331 | 0.583 | 0.436 | 0.34 | 0.0196 | -0.402 | 0.169 |
| AGACCGAGGGCACGCTGAGTTGATAGCAGAGTAG | 1.33 | 2.22 | 2.06 | 1.49 | 1.31 | 1.77 | -0.237 | 1.75 |
| ATATGTAGGTTATCGGGTCATTGAGTTTGCGCAT | 3.16 | 3.43 | 2.61 | 1.94 | 3.51 | 3.42 | 2.76 | 5.54 |
| TGAATGAGGTTATAAGATCAGGAAACGTTGCAAA | 0.0307 | 1.61 | 0.861 | 0.926 | 2.21 | 1.77 | -0.0709 | 0.225 |
| AGAATGATGTTACCAAAGATCAGGGAAACGCTTG | -0.737 | 0.0194 | 0.432 | -0.312 | 0.387 | -0.115 | -0.58 | -0.437 |
| GTGCCAAGGTGAATAGGTCGTTGATGAGTAGGCG | 1.92 | 2.61 | 1.46 | -0.262 | 1.55 | 1.72 | 0.56 | -0.115 |
| ACTATTAGTTGACTTCGGGCAACCGATACGACGC | 0.558 | 0.37 | 0.691 | 0.225 | 0.42 | 1.06 | 0.256 | 0.371 |
| GCTTACGGGTCAACGGTTATAGCATGAATAGAAT | 2.84 | 4.92 | 4.66 | 2.06 | 5.29 | 2.59 | -0.0988 | 0.695 |
| AGTCAAAGTTAACTAGGTAACGTAAGATTCAGCT | -0.331 | 0.302 | 0.566 | -0.266 | 0.258 | 0.564 | -0.252 | -0.183 |
| AATACAGGGTCACTAGGCCAGAGTAGGTACGAAT | 3.61 | 5.13 | 4.83 | 2.83 | 5.52 | 3.38 | 1.27 | 2.5 |
| AGAATGAGGTTACCAAAGAACAGGGAAACGCTTG | 0.612 | 1.93 | 1.35 | 0.909 | 2.36 | 2.59 | 0.733 | 0.342 |
| TCTGCTAGGTCAACGATAGTCAGCTAATCTGCTA | 2.84 | 3.9 | 4.6 | 0.919 | 2.63 | 2.67 | 0.277 | -0.234 |
| TGTCCAAGTTCAAAGGTAACGTAAGTATCCACAC | 2.25 | 4.05 | 3.45 | 4.24 | 5.21 | 3.05 | 0.0637 | 4.33 |
| TCATATAGGTAATACAGGTGGAAGTCGGCATCTA | 0.159 | 0.56 | 0.449 | 1.5 | 1.31 | 0.353 | 0.0491 | 0.547 |
| TAGCCTAGGTCATGCGGGCCAGTATGGTGTCGGC | 2.86 | 4.2 | 4.58 | 0.269 | 3.23 | 2.96 | 1.07 | 0.682 |
| CCGAGTAGCTTATGGGGCATTCAGGCAACGGTGA | -0.2 | -0.278 | -0.43 | 0.0685 | -0.245 | -0.153 | -0.655 | -0.541 |
| GCGACTGCGGCAAAGCAGGTTACCATAAGGTTGG | 0.0926 | -0.183 | -0.487 | -0.499 | -0.0388 | 0.953 | -0.402 | -0.315 |
| GCGACTGGGGCATCAGCAGGTTACCAGAACTTAA | 0.768 | 0.911 | 0.328 | -0.241 | 0.262 | 0.858 | -0.159 | -0.517 |
| TCTTGTAGATCAAGCAGGTTAAGACAGCCTGAGT | 0.295 | -0.0241 | -0.105 | 0.547 | 0.368 | 0.23 | -0.66 | -0.155 |
| CCTGCTAGGTCATAGTCAGCTAATCTACAGTATG | 2.32 | 3.3 | 3.57 | 2.08 | 2.13 | 2.62 | 0.766 | 0.519 |
| ATCTCTAGGTCACCAAGTTCAGTGAATGCCGAAC | 4.45 | 5.35 | 6.25 | 2.74 | 4.73 | 3.89 | 3.22 | 6.15 |
| ACTATTAGGTGAGACGAGGGCAACCGATAGGTTG | 1.7 | 1.03 | 1.43 | 0.288 | 0.97 | 3.84 | 0.802 | 1.07 |
| TCTATTAGTGGATTAGGGCAACCGAAACAGCGGA | 0.492 | 0.384 | 0.643 | 1.06 | 0.49 | 0.449 | 0.4 | 0.393 |
